Several values for one entry are separate records, joined by “and”; a condition that tells them apart may be missing. Equal entries are not always repeated. Records with an inconclusive call do not appear. The source holds several records for some structures; these can differ, active in one and inactive in another. Activity calls are given as the source filed them. Rule for the calls, unless noted: active = hit-call score of the fitted dose curve at least 0.9, where 1 is the maximum; inactive = score below 0.9.
Columns and labels:
[1] = target: Nuclear respiratory factor 1 (Homo sapiens) (UniProt Q16656); test: ATG_NRF1_CIS: Attagene CIS-FACTORIAL HepG2 Assay for human Nuclear Respiratory Factor 1 (NRF1) Orphan Gene (AID 2282987); details: HepG2 NRF1 cis-element reporter, Attagene multiplex; actives raise or lower the signal
In short: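 Endogenous NRF1-driven reporter transcription in transfected HepG2 cells after 24 h treatment. Readout: RT-PCR products, 6-FAM labelled and resolved by capillary electrophoresis; changes fitted both directions relative to DMSO.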

[2] = ATG_NFI_CIS: Attagene CIS-FACTORIAL HepG2 Assay for human Nuclear Factor I (NFI) (AID 2282989); details: HepG2 cis-regulatory reporter, NFI response element transcription; actives raise or lower the signal
In short: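 Reporter transcription driven by endogenous transcription factors in HepG2 cells; 24 h treatment. Quantitation by labelled RT-PCR fragments on capillary electrophoresis, gain- or loss-of-signal relative to DMSO.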

[3] = target: Myc proto-oncogene protein (Homo sapiens) (UniProt P01106); test: ATG_Myc_CIS: Attagene CIS-FACTORIAL HepG2 Assay for human Myelocytomatosis (Myc) Proto-Oncogene Transcription Factor (AID 2282990); details: HepG2, Attagene cis-reporter transcription factor activity; actives raise or lower the signal
In short: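 Multiplexed cis-reporter transcription in HepG2 cells after 24 h chemical treatment. Reporter mRNA measured by RT-PCR and capillary electrophoresis fluorescence; activity fitted bidirectionally against DMSO control.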

[4] = ATG_NF_kB_CIS: Attagene CIS-FACTORIAL HepG2 Assay for human Nuclear Factor Kappa B (NF-kB) (AID 2282991); details: HepG2 Attagene cis-factorial NF-kB reporter mRNA; actives raise or lower the signal
In short: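 Readout is reporter transcript level, gain or loss versus DMSO, measured 24 h post-dose via RT-PCR, fluorescent labelling and capillary electrophoresis. Human HepG2 liver cells carried transiently transfected CIS reporter constructs reflecting endogenous factors.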

[5] = ATG_NRF2_ARE_CIS: Attagene CIS-FACTORIAL HepG2 Assay for human Nuclear Factor Erythroid 2 Related Factor 2 (NFR2) response to Antioxidant Response Elements (ARE) (AID 2282992); details: HepG2 Attagene ARE/NRF2 reporter, transcription factor activity; actives raise or lower the signal
In short: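 HepG2 cells transiently transfected with multiplexed cis-element reporter constructs, 24 h after chemical dosing; reporter mRNA quantified by RT-PCR, fluorescent primer extension, HpaI digestion and capillary electrophoresis. Bidirectional fit relative to DMSO.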

[6] = ATG_Oct_MLP_CIS: Attagene CIS-FACTORIAL HepG2 Assay for human Octamer-Binding Transcription Factor (Oct) (AID 2282993); details: HepG2 Attagene cis-factorial Oct reporter, mRNA; actives raise or lower the signal
In short: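 Transfected HepG2 cells, 24 h treatment. Reporter mRNA quantified by RT-PCR–capillary electrophoresis; bidirectional fitting against DMSO.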

[7] = target: Cellular tumor antigen p53 (Homo sapiens) (UniProt P04637); test: ATG_p53_CIS: Attagene CIS-FACTORIAL HepG2 Assay for human p53 Transcription Factor (AID 2282994); details: HepG2 p53 cis-element reporter, Attagene mRNA; actives raise or lower the signal
In short: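 HepG2 cells transiently transfected with cis-regulated multiple reporter transcription units, dosed 24 h. Reporter mRNA measured by RT-PCR, 6-FAM primer extension, HpaI digestion and capillary electrophoresis; bidirectional fit relative to DMSO.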

[8] = BSK_3C_TissueFactor: BioMAP Diversity Plus: 3C Assay for Tissue Factor Biomarker Activity (AID 2282997); details: BioMAP 3C HUVEC, tissue factor biomarker readout; actives raise or lower the signal
In short: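 Primary human umbilical vein endothelial cells in the 3C system were exposed to test chemical for 24 h, then Tissue Factor measured by ELISA. Activity was fitted bidirectionally against DMSO as negative control and baseline.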

[9] = BSK_3C_uPAR: BioMAP Diversity Plus: 3C Assay for Urokinase-type plasminogen activator receptor (uPAR) Biomarker Activity (AID 2282998); details: BioMAP 3C HUVEC, uPAR biomarker ELISA; actives raise or lower the signal
In short: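 Readout: ELISA for surface uPAR. System: human umbilical vein endothelial primary cells, 24 h after chemical exposure. Analysis: bidirectional fit, DMSO baseline.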

[10] = BSK_3C_VCAM1: BioMAP Diversity Plus: 3C Assay for Vascular cell adhesion molecule 1 (VCAM1) Biomarker Activity (AID 2282999); details: BioMAP 3C HUVEC, VCAM1 ELISA, cytokine-stimulated; actives raise or lower the signal
In short: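 Human umbilical vein endothelial cells were dosed with compound for 24 h, after which cell-surface VCAM-1 was quantified by ELISA. Bidirectional curve fitting used DMSO as negative control and activity baseline.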

[11] = BSK_4H_Eotaxin3: BioMAP Diversity Plus: 4H Assay for Eotaxin 3 Biomarker Activity (AID 2283000); details: primary human endothelial cells (HUVEC); actives raise or lower the signal
In short: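 HUVEC, 24 h post-dose, ELISA for Eotaxin-3/CCL26. Gain or loss of signal fitted bidirectionally vs DMSO baseline.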

[12] = target: human Peroxisome Proliferator-activated Receptor alpha (PPARa), PPARA (gene 5465) (UniProt Q07869); test: ATG_PPARa_TRANS: Attagene TRANS-FACTORIAL HepG2 Assay for human Peroxisome Proliferator-activated Receptor alpha (PPARa) (AID 2283001; active = hit-call score of the fitted dose curve at least 0.9, where 1 is the maximum)
In short: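 Gain-of-signal endpoint: reporter mRNA induction relative to DMSO, detected by fluorescent RT-PCR and capillary electrophoresis. HepG2 cells transiently carried GAL4-UAS-driven reporter units plus NR-Gal4 fusion; exposure lasted 24 h.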

[13] = target: human Peroxisome Proliferator-activated Receptor delta (PPARd), PPARD (gene 5467) (UniProt Q03181); test: ATG_PPARd_TRANS: Attagene TRANS-FACTORIAL HepG2 Assay for human Peroxisome Proliferator-activated Receptor delta (PPARd) (AID 2283002; active = hit-call score of the fitted dose curve at least 0.9, where 1 is the maximum)
In short: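 Multiplexed trans-activation format: HepG2 liver cells expressing exogenous NR-Gal4 chimeras and GAL4-UAS reporters were exposed for 24 h. Reporter mRNA was detected by RT-PCR with capillary electrophoresis fluorescence; activity fitted as gain of signal relative to DMSO.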

[14] = target: human Retinoic Acid Receptor beta (RARb), RARB (gene 5915) (UniProt P10826); test: ATG_RARb_TRANS: Attagene TRANS-FACTORIAL HepG2 Assay for human Retinoic Acid Receptor beta (AID 2283004; active = hit-call score of the fitted dose curve at least 0.9, where 1 is the maximum)
In short: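 HepG2 cells transiently transfected with multiplexed GAL4-UAS reporter units expressing chimeric NR–Gal4 fusions; 24 h compound exposure. Reporter mRNA quantified by RT-PCR, 6-FAM labelling, HpaI digestion and capillary electrophoresis; gain-of-signal fitted against DMSO baseline.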

[15] = target: Retinoic acid receptor alpha (Homo sapiens) (UniProt P10276); test: ATG_RARa_TRANS: Attagene TRANS-FACTORIAL HepG2 Assay for human Retinoic Acid Receptor alpha (RARa) (AID 2283005; active = hit-call score of the fitted dose curve at least 0.9, where 1 is the maximum)
In short: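 HepG2 cells transiently transfected with multiple reporter units expressing chimeric RARα-GAL4 fusion, with GAL4-UAS-driven reporters. After 24 h compound exposure, reporter mRNA induction quantified by RT-PCR and capillary electrophoresis with fluorescent labeling; gain-of-signal fitted relative to DMSO control.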

[16] = BSK_3C_Proliferation: Cell Proliferation Assessment in the BioMAP Diversity Plus: 3C Assay (AID 2283006); details: primary human endothelial cells (HUVEC);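 for AC50: potency may reflect either rise or fall in cell number versus DMSO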
In short: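 Read-out is total protein by SRB absorbance at 560 nm, taken as a proxy for relative cell number. Primary human umbilical vein endothelium cultured below confluence was dosed for 48 h, TCA-fixed and SRB-stained; curves were fitted bidirectionally versus DMSO.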

[17] = target: Nuclear receptor subfamily 1 group I member 2 (Homo sapiens) (UniProt O75469); test: ATG_PXR_TRANS: Attagene TRANS-FACTORIAL HepG2 Assay for human Pregnane X Receptor (PXR) (AID 2283008; active = hit-call score of the fitted dose curve at least 0.9, where 1 is the maximum)
In short: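 HepG2 cells transiently transfected with GAL4-UAS reporter units and PXR-Gal4 chimera, exposed 24 h. Reporter mRNA quantified by RT-PCR, fluorescent labelling, HpaI digestion and capillary electrophoresis; gain of signal vs DMSO.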

[18] = read-out: Intercellular Adhesion Molecule 1 (ICAM1), ICAM1 (gene 3383); test: BSK_3C_ICAM1: BioMAP Diversity Plus: 3C Assay for Intercellular Adhesion Molecule 1 (ICAM1) Biomarker Activity (AID 2283003); details: primary human endothelial cells (HUVEC); actives raise or lower the signal
In short: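 ICAM-1 levels measured by ELISA after HUVEC cultures in the 3C system had been dosed for 24 h. Gain or loss of signal relative to DMSO was fitted in both directions.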

[19] = target: Peroxisome proliferator-activated receptor gamma (Homo sapiens) (UniProt P37231); test: ATG_PPARg_TRANS: Attagene TRANS-FACTORIAL HepG2 Assay for human Peroxisome Proliferator-activated Receptor-gamma (PPARg) (AID 2283007; active = hit-call score of the fitted dose curve at least 0.9, where 1 is the maximum)
In short: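 After 24 h of chemical exposure, transfected HepG2 cells carrying PPARγ-Gal4 chimera reporter constructs are lysed for RNA. Reporter transcripts are measured by RT-PCR and capillary electrophoresis with fluorescent labelling, and gain of signal is fitted versus DMSO.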

[20] = target: human Retinoic Acid Receptor gamma (RARg), RARG (gene 5916) (UniProt P13631); test: ATG_RARg_TRANS: Attagene TRANS-FACTORIAL HepG2 Assay for human Retinoic Acid Receptor gamma (RARg) (AID 2283009; active = hit-call score of the fitted dose curve at least 0.9, where 1 is the maximum)
In short: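 Transient transfection of HepG2 with multi-reporter constructs, then 24 h chemical treatment. Total RNA isolated, reverse-transcribed, PCR-amplified, fluorescently labelled and resolved by capillary electrophoresis; activity scored as mRNA induction versus DMSO.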

Measured: AC50

Retinoic acid receptor alpha (Homo sapiens), sequence (P10276 whole entry, looked up, the tested form may be a part): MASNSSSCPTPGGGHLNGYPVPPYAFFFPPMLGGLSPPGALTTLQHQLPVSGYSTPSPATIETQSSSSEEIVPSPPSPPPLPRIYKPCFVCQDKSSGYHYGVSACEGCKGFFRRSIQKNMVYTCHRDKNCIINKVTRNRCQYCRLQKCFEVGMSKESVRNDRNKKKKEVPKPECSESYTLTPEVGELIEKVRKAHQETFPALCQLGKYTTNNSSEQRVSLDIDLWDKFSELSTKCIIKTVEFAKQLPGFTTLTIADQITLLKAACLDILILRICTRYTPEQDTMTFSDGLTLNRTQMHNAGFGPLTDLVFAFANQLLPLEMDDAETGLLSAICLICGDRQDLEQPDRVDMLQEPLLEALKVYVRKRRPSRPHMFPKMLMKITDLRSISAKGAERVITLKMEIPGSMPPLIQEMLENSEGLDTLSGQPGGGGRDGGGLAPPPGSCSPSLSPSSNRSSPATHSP
human Retinoic Acid Receptor beta (RARb), RARB (gene 5915), sequence (P10826 whole entry, looked up, the tested form may be a part): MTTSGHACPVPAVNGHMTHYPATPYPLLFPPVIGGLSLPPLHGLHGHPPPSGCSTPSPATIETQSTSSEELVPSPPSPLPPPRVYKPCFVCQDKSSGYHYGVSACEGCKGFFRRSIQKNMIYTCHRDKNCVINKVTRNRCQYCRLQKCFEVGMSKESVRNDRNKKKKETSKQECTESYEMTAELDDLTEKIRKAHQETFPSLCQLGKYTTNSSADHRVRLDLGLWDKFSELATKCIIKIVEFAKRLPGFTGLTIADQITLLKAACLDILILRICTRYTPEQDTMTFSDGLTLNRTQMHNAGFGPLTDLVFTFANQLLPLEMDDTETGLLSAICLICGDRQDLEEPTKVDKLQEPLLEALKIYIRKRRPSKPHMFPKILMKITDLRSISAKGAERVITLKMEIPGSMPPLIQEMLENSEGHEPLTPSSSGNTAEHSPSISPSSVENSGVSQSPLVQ
human Retinoic Acid Receptor gamma (RARg), RARG (gene 5916), sequence (P13631 whole entry, looked up): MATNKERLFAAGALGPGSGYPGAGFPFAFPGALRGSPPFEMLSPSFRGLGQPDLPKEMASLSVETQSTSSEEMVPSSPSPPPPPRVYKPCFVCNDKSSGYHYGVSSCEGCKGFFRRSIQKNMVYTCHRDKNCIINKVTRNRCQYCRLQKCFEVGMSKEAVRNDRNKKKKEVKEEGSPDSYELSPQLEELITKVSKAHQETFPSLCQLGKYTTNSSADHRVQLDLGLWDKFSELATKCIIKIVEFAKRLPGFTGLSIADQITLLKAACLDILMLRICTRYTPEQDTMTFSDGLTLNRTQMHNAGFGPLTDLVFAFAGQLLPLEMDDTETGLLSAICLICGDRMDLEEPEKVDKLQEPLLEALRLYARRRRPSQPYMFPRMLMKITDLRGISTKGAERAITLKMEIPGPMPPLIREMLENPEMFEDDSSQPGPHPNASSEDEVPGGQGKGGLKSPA
human Peroxisome Proliferator-activated Receptor alpha (PPARa), PPARA (gene 5465), sequence (Q07869 whole entry, looked up, the tested form may be a part): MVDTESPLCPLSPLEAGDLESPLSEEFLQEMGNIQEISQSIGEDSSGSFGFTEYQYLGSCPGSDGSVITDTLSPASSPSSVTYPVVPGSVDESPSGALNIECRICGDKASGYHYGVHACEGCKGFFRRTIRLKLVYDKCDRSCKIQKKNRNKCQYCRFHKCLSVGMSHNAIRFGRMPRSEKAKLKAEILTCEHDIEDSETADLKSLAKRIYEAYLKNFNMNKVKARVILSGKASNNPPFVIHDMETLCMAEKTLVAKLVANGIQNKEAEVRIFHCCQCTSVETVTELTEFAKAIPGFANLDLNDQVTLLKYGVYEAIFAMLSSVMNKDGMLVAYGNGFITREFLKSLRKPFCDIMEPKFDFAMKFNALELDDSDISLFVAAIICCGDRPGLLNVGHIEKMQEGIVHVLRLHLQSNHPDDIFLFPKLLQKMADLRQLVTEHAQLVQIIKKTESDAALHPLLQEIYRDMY
Myc proto-oncogene protein (Homo sapiens), sequence (P01106 whole entry, looked up): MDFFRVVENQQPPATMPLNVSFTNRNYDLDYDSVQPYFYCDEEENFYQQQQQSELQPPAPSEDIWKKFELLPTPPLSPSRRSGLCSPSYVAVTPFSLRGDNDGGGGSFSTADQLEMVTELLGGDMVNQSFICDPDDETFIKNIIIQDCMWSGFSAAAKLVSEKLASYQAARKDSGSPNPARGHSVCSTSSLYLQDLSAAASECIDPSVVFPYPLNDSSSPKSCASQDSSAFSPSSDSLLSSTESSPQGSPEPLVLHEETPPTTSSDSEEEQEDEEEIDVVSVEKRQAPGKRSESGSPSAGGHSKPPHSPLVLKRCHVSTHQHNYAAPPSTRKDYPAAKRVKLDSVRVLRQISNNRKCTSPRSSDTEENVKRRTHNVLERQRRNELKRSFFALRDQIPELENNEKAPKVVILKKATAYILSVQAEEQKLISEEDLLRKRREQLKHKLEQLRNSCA
Nuclear respiratory factor 1 (Homo sapiens), sequence (Q16656 whole entry, looked up): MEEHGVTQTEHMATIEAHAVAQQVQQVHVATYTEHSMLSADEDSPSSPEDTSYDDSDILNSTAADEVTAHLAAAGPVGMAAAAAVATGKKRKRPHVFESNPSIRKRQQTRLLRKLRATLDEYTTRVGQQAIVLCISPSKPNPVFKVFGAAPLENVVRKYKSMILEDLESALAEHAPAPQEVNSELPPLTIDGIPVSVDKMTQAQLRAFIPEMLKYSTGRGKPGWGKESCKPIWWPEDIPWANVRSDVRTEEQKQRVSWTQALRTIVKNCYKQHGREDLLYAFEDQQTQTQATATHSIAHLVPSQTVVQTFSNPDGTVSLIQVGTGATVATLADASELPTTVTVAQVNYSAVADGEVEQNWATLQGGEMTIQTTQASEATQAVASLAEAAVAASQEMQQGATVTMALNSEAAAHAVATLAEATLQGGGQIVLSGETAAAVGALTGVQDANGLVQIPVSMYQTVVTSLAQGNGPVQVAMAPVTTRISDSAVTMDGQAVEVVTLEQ
human Peroxisome Proliferator-activated Receptor delta (PPARd), PPARD (gene 5467), sequence (Q03181 whole entry, looked up, the tested form may be a part): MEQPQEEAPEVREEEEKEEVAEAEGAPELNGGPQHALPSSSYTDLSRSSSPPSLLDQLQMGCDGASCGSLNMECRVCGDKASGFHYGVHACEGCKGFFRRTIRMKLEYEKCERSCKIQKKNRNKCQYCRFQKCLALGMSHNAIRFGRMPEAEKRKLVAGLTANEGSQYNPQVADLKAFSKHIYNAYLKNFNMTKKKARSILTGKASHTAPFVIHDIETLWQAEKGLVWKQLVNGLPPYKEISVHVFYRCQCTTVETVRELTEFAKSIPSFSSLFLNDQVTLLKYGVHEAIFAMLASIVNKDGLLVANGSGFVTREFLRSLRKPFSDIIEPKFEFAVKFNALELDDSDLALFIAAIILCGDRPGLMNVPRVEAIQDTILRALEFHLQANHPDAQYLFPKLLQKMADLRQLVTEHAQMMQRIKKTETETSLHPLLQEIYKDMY
Peroxisome proliferator-activated receptor gamma (Homo sapiens), sequence (P37231 whole entry, looked up, the tested form may be a part): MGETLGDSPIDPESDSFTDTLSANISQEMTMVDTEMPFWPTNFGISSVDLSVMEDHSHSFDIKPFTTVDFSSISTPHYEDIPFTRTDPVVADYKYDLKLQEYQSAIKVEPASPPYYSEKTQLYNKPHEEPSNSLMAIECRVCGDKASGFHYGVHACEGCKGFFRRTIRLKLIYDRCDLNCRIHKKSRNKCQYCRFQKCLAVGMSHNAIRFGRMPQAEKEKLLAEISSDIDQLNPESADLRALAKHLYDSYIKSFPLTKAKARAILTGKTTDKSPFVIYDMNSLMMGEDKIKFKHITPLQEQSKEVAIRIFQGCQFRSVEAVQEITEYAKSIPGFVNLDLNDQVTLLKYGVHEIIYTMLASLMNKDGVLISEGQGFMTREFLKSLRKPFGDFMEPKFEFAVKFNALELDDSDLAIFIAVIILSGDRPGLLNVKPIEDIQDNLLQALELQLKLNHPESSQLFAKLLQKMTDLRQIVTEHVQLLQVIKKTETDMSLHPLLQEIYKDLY
Cellular tumor antigen p53 (Homo sapiens), sequence (P04637 whole entry, looked up): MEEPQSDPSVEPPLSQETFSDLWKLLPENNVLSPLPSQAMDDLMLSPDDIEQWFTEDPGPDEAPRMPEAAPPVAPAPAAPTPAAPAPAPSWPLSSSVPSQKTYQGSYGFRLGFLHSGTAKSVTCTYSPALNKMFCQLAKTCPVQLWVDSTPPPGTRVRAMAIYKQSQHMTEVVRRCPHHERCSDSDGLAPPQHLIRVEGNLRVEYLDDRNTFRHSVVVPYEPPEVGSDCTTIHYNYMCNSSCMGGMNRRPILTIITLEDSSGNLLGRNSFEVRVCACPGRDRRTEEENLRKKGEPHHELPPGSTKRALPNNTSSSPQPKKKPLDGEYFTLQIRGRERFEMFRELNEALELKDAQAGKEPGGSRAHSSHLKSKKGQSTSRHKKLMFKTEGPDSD
Nuclear receptor subfamily 1 group I member 2 (Homo sapiens), sequence (O75469 whole entry, looked up, the tested form may be a part): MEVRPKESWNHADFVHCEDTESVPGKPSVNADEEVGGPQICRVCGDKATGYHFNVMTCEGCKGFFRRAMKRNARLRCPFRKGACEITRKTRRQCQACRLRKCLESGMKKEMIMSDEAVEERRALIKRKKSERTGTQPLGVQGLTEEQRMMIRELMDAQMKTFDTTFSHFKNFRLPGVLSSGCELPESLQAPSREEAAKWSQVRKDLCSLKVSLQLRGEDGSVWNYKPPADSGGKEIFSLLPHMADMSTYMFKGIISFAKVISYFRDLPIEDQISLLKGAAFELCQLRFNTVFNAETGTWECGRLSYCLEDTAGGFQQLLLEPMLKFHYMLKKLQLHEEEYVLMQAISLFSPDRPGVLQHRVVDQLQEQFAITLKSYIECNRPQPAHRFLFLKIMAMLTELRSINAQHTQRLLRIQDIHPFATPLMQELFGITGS

C=C(C)C(=O)OCC(F)(F)C(F)(F)C(F)(F)F
not listed: [18] | [19] | [20]
inactive: all other assays above

O=C(O)C(F)(F)C(F)(F)F
not listed: [14] | [20]
inactive: all other assays above

COC(=O)C1CCC(C(=O)OC)CC1 (stereo not given)
inactive: [1] | [2] | [3] | [4] | [5] | [6] | [7] | [12] | [13] | [14] | [17] | [20]
active: [5] 163 µM

O=C(O)C(F)(F)C(F)(F)C(F)(F)C(F)(F)C(F)(F)C(F)(F)C(F)(F)C(F)(F)C(F)(F)C(F)(F)C(F)(F)C(F)(F)C(F)(F)F
inactive: [1] | [2] | [3] | [6] | [7] | [8] | [9] | [10] | [11] | [13] | [18] | [14] | [15] | [19] | [17]
active: [4] 26.2 µM | [5] 26.1 µM | [11] 1.32 µM | [16] 1.29 µM and 252 nM

FC(F)(F)C(F)(F)C(F)(F)C(F)(F)CCI
inactive: [1] | [2] | [3] | [4] | [5] | [6] | [7] | [8] | [9] | [10] | [11] | [12] | [13] | [15] | [16] | [19] | [17]
active: [5] 79.7 µM | [11] 10.6 µM | [19] 36.9 µM

FC(F)(I)C(F)(F)C(F)(F)C(F)(F)I
active: [5] 33.4 µM | [8] 44.1 µM and 42 µM and 56.5 µM | [9] 51.2 µM and 53.9 µM and 47.1 µM | [10] 49.9 µM and 48.3 µM and 57.1 µM | [11] 52.2 µM and 47.2 µM and 45.6 µM | [16] 49.8 µM and 52.8 µM and 49.4 µM
not listed: [13] | [15] | [18] | [19] | [20]
inactive: all other assays above

FC(F)(F)C(F)(F)C(F)(F)C(F)(F)C(F)(F)C(F)(F)C(F)(F)Br
not listed: [14] | [20]
inactive: all other assays above

C=CC/C=C/C/C=C/C/C=C/C
not listed: [14] | [15] | [19] | [20]
inactive: all other assays above

O=C(O)C(F)(F)C(F)(F)C(F)F
not listed: [13] | [20]
inactive: all other assays above

OCC(F)(F)C(F)(F)C(F)(F)F
not listed: [18] | [19] | [20]
inactive: all other assays above

COC(=O)CCC(F)(F)C(F)(F)C(F)(F)C(F)(F)F
not listed: [15] | [19]
inactive: all other assays above

O=C(O)C=C(C(F)(F)F)C(F)(F)F
active: [4] 68.2 µM | [5] 1.89 µM and 3.02 µM | [10] 22.4 µM and 8.91 µM | [16] 27 µM
inactive: [1] | [2] | [3] | [4] | [6] | [7] | [8] | [9] | [11] | [12] | [13] | [16] | [17]

FC(F)(F)C(F)(F)C(F)(F)C(F)(F)C(F)(F)C(F)(F)C(F)(F)C(F)(F)CCS
not listed: [13] | [14] | [15] | [17] | [19] | [20]
inactive: all other assays above

— PubChem BioAssay (EPA / NIEHS)
